# NIH3T3 tox – NIH 3T3 cell cytotoxicity; NIH 3T3 viability, CellTiter-Glo ATP luminescence, 48-72 h; Potency, µM (series often up to 96.7 µM), without a hit: top-dose activity change, negative = cytotoxicity, most hits filed as inhibitors; 94,000 compounds, 4.3% hits; also: % is scaled to controls: 0 for no effect and ±100 for the full control effect; nearly all actives have a fitted effect of over 55% in size
#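 Luminescent ATP readout (CellTiter-Glo, 10 min RT) after 48 or 72 hr compound exposure of NIH 3T3 cells seeded at 400 cells/well in 1536-well format; quantitative HTS.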
# SNCA viab count – reduces viability of HEK-293 SNCA reporter cells; HEK-293-SNCA-luc viability, GF-AFC fluorescence, 24 h; Potency, µM (titrated, usually from 57.1 µM), inactives show at the highest dose activity change, negative = cytotoxicity, usual class: cytotoxic; 150,000 compounds, 0.12% hits; AID 1671193;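 also: 0% = DMSO-treated cells and -100% = medium-only wells without cells; nearly all actives have a fitted effect of over 30% in size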
#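 Cytotoxicity counterscreen: after 24 h compound treatment of genome-edited SNCA-luciferase HEK-293 cells, live-cell protease substrate GF-AFC read by fluorescence after 30 min; activity scaled between DMSO (0%) and medium-only (-100%), curves Hill-fitted.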
# hNpr1 antagonist – blocks ANP-stimulated signaling of human Npr1 receptor; 76,000 compounds, 1.6% hits; Potency, µM (series often up to 46.3 µM), for inactives: at the highest dose activity change, negative = inhibition, hits mostly inhibitors; AID 1347048; HEK293 hNpr1 GloSensor cGMP, ANP-stimulated luminescence; P16066; calls by dose curve; also: % is scaled to controls: 0 for no effect and ±100 for the full control effect; nearly all actives have a fitted effect of over 60% in size
#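 HEK293 cells stably expressing human Npr1 and cGMP GloSensor pGS-40F, loaded 2 h with 2% GloSensor reagent, given compound 30 min at room temperature. Luminescence read before and 20 min after 0.1 nM hNppA.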
# SNCA expr inhib – reduces expression of the alpha-synuclein gene. HEK-293 SNCA-luciferase knock-in, luminescence, 24 h. Potency, µM (highest dose often 57.2 µM), for the others: top-dose activity change, negative = inhibition, usual class: inhibitors. 140,000 compounds, 0.17% hits;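 also: plate controls were DMSO cells for no effect and cell-free wells for full effect; nearly all actives have a fitted effect of over 45% in size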
# FLuc inh – Photinus pyralis luciferase inhibition; P08659; purified P. pyralis luciferase, luminescence, biochemical; Potency, µM (titrated, usually from 115 µM), usual class: inhibitors; 76,000 compounds, 2.5% hits; also: % is scaled to controls: 0 for no effect and ±100 for the full control effect; nearly all actives have a fitted effect of over 65% in size
#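 FLuc 10nM, D-luciferin 10uM, ATP 10uM, Mg acetate 10mM, Tris acetate pH 7.5, Tween/BSA; cpd qHTS; enzyme added last; CCD luminescence.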
# HEK cytotox – kills HEK 293 cells; HEK 293 viability, ATP luminescence (CellTiter-Glo), 48-72 h; Potency, µM (doses to about 115 µM), inactives show at the top dose activity change, negative = cytotoxicity, actives largely listed as inhibitors; AID 1345083; 94,000 compounds, 6.6% hits; also: % is scaled to controls: 0 for no effect and ±100 for the full control effect; nearly all actives have a fitted effect of over 60% in size
#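 Read-out: CellTiter-Glo ATP luminescence. Cells: HEK 293, 250 cells/well. Exposure: 48 or 72 hr, 37 degree Celsius.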
# Npr1 antag conf – hNpr1 antagonism, confirmation assay | shares compounds with hNpr1 antagonist | HEK293 hNpr1 cGMP GloSensor luminescence, ANP-stimulated | Potency, µM (series often up to 57.6 µM), for the others: at the highest dose activity change, negative = inhibition, usual class: inhibitors | 1,400 compounds, 76% hits | AID 1347044; calls by dose curve; also: nearly all actives have a fitted effect of over 70% in size
# NPR2 antag – selectivity test of Npr1 antagonists against human Npr2; HEK293 hNpr2 GloSensor cGMP luminescence, CNP-stimulated; Potency, µM (highest dose often 57.6 µM), for inactives: at the top dose activity change, negative = inhibition, most hits filed as inhibitors; AID 1347046; 1,400 compounds, 67% hits; shares compounds with hNpr1 antagonist; calls by dose curve; also: nearly all actives have a fitted effect of over 70% in size
# FLuc counter – counter-screen for Npr1 antagonists: firefly luciferase inhibitors; shares compounds with hNpr1 antagonist; purified FLuc enzyme, luminescence, Km substrate; Potency, µM (series often up to 57.6 µM), without a hit: at the highest dose activity change, negative = inhibition, actives largely listed as inhibitors; 1,400 compounds, 0.7% hits; AID 1347047; also: 0% is about no effect
# GloSensor ctrl – control cell line activity, Npr1 antagonist counter-screen | shares compounds with hNpr1 antagonist | HEK293 GloSensor cGMP, SNP-stimulated, luminescence | Potency, µM (titrated, usually from 57.6 µM), inactives show top-dose activity change, negative = inhibition, actives largely listed as inhibitors | 1,400 compounds, 69% hits | AID 1347051; calls by dose curve; also: % is scaled to controls: 0 for no effect and ±100 for the full control effect; nearly all actives have a fitted effect of over 70% in size
# The depositor's hits bear a star; i = inactive; ? = inconclusive; nt = not tested or not shown; [ ] = remark or other dose. In the library only some 7.2% were active in any assay of this set; here they are far more common. Unless noted, calls follow the shape of the dose curve; as a rule, active = well fitted curve in the direction sought with a large enough effect; inconclusive = small, poorly fitted or top-dose-only effect, or another doubt; inactive = no such curve, though single readings can be large; an effect the other way counts as inactive or inconclusive. Potency is read from the fitted curve at half-maximal effect.
SMILES,NIH3T3 tox,SNCA viab count,hNpr1 antagonist,SNCA expr inhib,FLuc inh,HEK cytotox,Npr1 antag conf,NPR2 antag,FLuc counter,GloSensor ctrl
COCc1nc(-c2ccc(OC3CCN(Cc4ccc(C(F)(F)F)cc4)C3)cc2)no1 (configuration not stated),?,-5%,7.9µM*,-3%,i,?,8.6µM*,11µM*,2%,7.7µM*
COc1ccc(NC(=O)N[C@H]2C[C@@H](c3nc(-c4ccc(F)cc4)no3)N(C)C2)cc1,?,1%[87.6 µM],0%[70.6 µM],-24%[87.6 µM],i,-38%[172 µM],nt,nt,nt,nt
COc1ncccc1-c1nccn2c(C3CN(Cc4c[nH]c5ccccc45)C3)ncc12,?,?,-17%[70.6 µM],?,i,?,nt,nt,nt,nt
O=C(Nc1ccc(Cl)cc1)c1nc2c(o1)CCN(Cc1ccccc1)CC2,?,-16%[87.6 µM],4µM*,0%[87.6 µM],i,?,11µM*,9.9µM*,?,7.9µM*
CC1(c2noc(C3CCOCC3)n2)CCN(Cc2ccc(Cl)cc2F)CC1,-29%,0%,13µM*,?,i,?,24µM*,24µM*,7%,22µM*
Cc1ccc(CNC(=O)C2CCN(c3cc(C(F)(F)F)ncn3)CC2)cc1,-24%,-10%,13µM*,-10%,i,?,24µM*,22µM*,2%,19µM*
COc1ccc(OCC(=O)N2CCC(Cc3nc(-c4ccc(F)cc4)no3)CC2)cc1,?,?,5.6µM*,?,i,?,4.3µM*,6.1µM*,2%,3.9µM*
COc1ccc2nc([C@H]3CCN(Cc4ccc(F)c(F)c4)C3)[nH]c2c1,?,7%[87.6 µM],-8%[70.6 µM],1%[87.6 µM],i,?,nt,nt,nt,nt
COc1cc(F)cc(-c2ncc3c(n2)OCCN(C)C3=O)c1,?,3%[87.6 µM],?,-64%[87.6 µM],?,?,nt,nt,nt,nt
O=C(Cc1c[nH]c2ccccc12)N1CCCN(c2cc(-c3ccc(Br)cc3)[nH]n2)CC1,35µM*,?,16µM*,?,i,?,24µM*,27µM*,-7%,27µM*
CC(C)c1ccc(CNC(=O)c2ccc(CN3C(=O)NC4(CCOCC4)C3=O)cc2)cc1,?,2%,7.1µM*,2%,i,?,19µM*,19µM*,-2%,15µM*
CN(C)C(=O)CN1CCCc2nc(C3CC3)ncc2C1=O,i,3%,-2%,-6%,i,4%,nt,nt,nt,nt
O=C(c1ccc(Cl)nc1)N1CCN(c2nccc(Nc3ccccc3F)n2)CC1,?,-12%[12.5 µM],nt,-2%,nt,?,nt,nt,nt,nt
CCC(C)NC(=O)Cc1csc2nc(C)c(-c3cc(C)n(-c4ccc(C)cc4)n3)c(=O)n12 (configuration not stated),-15%,5%,-1%,-14%,i,-9%,nt,nt,nt,nt
CC(=O)NC1CCN(Cc2ccc(-c3ccsc3)cc2)C1 (configuration not stated),?,1%[87.6 µM],nt,43%[87.6 µM],nt,?,nt,nt,nt,nt
Cn1nccc1C(=O)N1CCC(Oc2ccccc2-c2nc(-c3ccccc3)no2)C1 (configuration not stated),?,?,-3%,-18%,i,?,nt,nt,nt,nt
Cc1nn2c(c1-c1ccccc1OCc1ccccc1)N(C(=O)Cc1ccccn1)CCC2,?,-17%[87.6 µM],?,-15%[87.6 µM],i,?,20µM*,13µM*,1%[86.2 µM],-20%[86.2 µM]
CCOC(=O)c1ccc(NC(=O)Cn2c(N3CCC(C)CC3)nc(C)cc2=O)cc1,?,-14%,14µM*,-26%,i,?,22µM*,19µM*,4%,22µM*
Cc1ncnc(N2CCC3(CC2)CC(=O)N(CCCc2ccccc2)C3)c1C,?,-3%,4.5µM*,-10%,i,?,5.4µM*,6.9µM*,0%,5.4µM*
COC1CCCN(c2cc(-c3ccsc3)nc3c(C)noc23)C1 (configuration not stated),?,-15%[87.6 µM],-1%[70.6 µM],6%[87.6 µM],i,?,nt,nt,nt,nt
O=C(c1ccc(Cl)cc1)N1CCN(c2cc(-c3ccc(Cl)cc3)[nH]n2)CC1,32µM*,-17%,11µM*,?,i,40µM*,22µM*,22µM*,4%,22µM*
O=C(Nc1ccc(Cl)cc1)c1nc2c(o1)CCN(Cc1cc(F)ccc1F)CC2,?,-12%[87.6 µM],13µM*,1%[87.6 µM],i,?,16µM*,13µM*,0%[86.2 µM],9.9µM*
C=CCOc1cc(C)c2c(c1C)[C@H](O)C([C@H](C)C(=O)NCCOC)CC2 (some centres not stated),0%[174 µM],1%[87.6 µM],7%[70.6 µM],14%[87.6 µM],i,-6%[172 µM],nt,nt,nt,nt
CCn1nc(C)c(CNC(=O)c2cc(COc3ccc4ncccc4c3)on2)c1C,?,-3%,10µM*,1%,i,?,22µM*,19µM*,-1%,17µM*
O=C(c1csc(N2CCN(c3ccccc3)CC2)n1)N1CCCCCC1,?,-19%,10µM*,-6%,i,?,22µM*,22µM*,-11%,19µM*

# Screening data (PubChem BioAssay)
